Assay outcomes as filed in PubChem.
CSC inhib – cancer stem cell inhibition; 300,000 tested, 1.1% active; inhibition, % at 7.5 µM; cancer stem cell-like cells viability, luminescence; AID 2717; in the data active means inhibition above about 75%; tested in HMLE shEcad cells
697 NFkB inh – inhibitors of the PMA/ionomycin-induced NF-kB reporter in 697 B cells | 697 B-cell NF-kB luciferase reporter, 16 h | inhibition, % at 4 µM | 330,000 tested, 0.33% active; in the data active means inhibition above about 35%
Mdm2-MdmX inh – disrupts the human Mdm2-MdmX interaction; AID 485346; inhibition, % at 8 µM; 330,000 tested, 3% active; SaOS-2 split-luciferase Mdm2/MdmX complementation, luminescence;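 active means inhibition of at least 50% at 8 µM in the primary screen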
Target sequence (O15151 whole entry, looked up): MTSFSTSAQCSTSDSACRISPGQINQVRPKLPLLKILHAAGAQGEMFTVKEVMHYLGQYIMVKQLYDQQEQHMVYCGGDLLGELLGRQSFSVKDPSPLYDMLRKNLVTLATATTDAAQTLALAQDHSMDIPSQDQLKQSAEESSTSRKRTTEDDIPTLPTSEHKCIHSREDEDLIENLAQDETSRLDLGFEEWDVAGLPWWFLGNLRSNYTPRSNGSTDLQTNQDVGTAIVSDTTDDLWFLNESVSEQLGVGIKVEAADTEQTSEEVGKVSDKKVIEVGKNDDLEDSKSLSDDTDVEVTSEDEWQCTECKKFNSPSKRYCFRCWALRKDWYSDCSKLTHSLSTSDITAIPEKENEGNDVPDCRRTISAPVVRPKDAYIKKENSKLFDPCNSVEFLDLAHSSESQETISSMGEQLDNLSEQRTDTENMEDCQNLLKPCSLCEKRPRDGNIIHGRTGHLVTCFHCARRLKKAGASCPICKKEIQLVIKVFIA
Target sequence (Q00987 whole entry, looked up): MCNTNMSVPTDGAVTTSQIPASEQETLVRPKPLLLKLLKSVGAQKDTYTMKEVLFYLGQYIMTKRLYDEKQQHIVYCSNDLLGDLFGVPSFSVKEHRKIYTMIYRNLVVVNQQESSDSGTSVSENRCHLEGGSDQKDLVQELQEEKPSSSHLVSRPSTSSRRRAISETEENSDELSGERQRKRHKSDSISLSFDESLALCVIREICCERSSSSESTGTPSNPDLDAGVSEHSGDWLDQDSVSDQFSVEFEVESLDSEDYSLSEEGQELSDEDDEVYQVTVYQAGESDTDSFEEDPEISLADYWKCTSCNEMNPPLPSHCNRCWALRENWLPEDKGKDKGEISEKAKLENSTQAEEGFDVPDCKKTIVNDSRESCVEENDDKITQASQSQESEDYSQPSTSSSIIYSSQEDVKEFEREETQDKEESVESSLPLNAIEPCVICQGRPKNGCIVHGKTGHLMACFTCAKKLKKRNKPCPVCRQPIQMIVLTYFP
Jurkat NFkB inh – lowers PMA/ionomycin-induced NF-kB signal in Jurkat cells | 330,000 tested, 0.53% active | PMA/ionomycin-induced NF-kB luciferase reporter, luminescence | inhibition, % at 4 µM; in the data active means inhibition above about 50%
aSyn 5UTR inh – 5' untranslated region of α-synuclein, MLPCN primary screen | inhibition, % (tested at 7.5 µM) | 300,000 tested, 0.82% active | alpha-synuclein 5'UTR reporter, inhibitor activity; in the data active means inhibition above about 60%;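 further: H4 neuroglioblastoma cells stably carrying SNCA 5'UTR luciferase fusion; 0% = DMSO wells and 100% = positive control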
Gli-Sufu block – antagonists of Gli-Sufu signaling; Sufu-KO-LIGHT fibroblasts, Gli luciferase reporter luminescence; inhibition, % at 5 µM; 340,000 tested, 0.74% active;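 active means inhibition above about 55%, limit read from the data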;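 further: 0% = DMSO-treated cells and 100% = wells with medium but no cells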
Mdm2 MdmX conf – confirmation of human Mdm2/MdmX interaction inhibitors. shares compounds with Mdm2-MdmX inh. Mdm2-MdmX binding, luminescent assay. inhibition, % at 8 µM. 10,000 tested, 55% active. AID 489028; in the data active means inhibition above about 40%
FLuc counter – counter-screen for Mdm2/MdmX inhibitors: full-length luciferase | 6,200 tested, 77% active | AID 504607 | inhibition, % at 8 µM | shares compounds with Mdm2-MdmX inh | SaOS-2 full-length luciferase counterscreen, luminescence;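 active means mean inhibition at 8 µM reaching about 37%, which flags the compound as non-specific, limit read from the data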;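 further: p53-null SaOS-2 cells with luciferase driven by a doxycycline-inducible promoter; compound on cells about two nights before reading with doxycycline added after day one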
Starred values were filed as active, the others as inactive. Most compounds without a hit are left out; they make up all but 4.5% or so of the library.

Results for CCN1CCCC1CNC(=O)c1ccc2c(c1)NC(=O)/C(=C\c1ccc(OC)c(OC)c1)S2 (centres undefined) ?
CSC inhib: 4; 697 NFkB inh: -19; Mdm2-MdmX inh: 53*; Jurkat NFkB inh: -50; aSyn 5UTR inh: -6; Gli-Sufu block: 13; Mdm2 MdmX conf: 19

Results for C=CC1CN(C(=O)OCC(Cl)(Cl)Cl)C2CC3c4ccc(OC)cc4NC3C3CC1C2CO3 (centres undefined) ?
CSC inhib: 33; 697 NFkB inh: 12; Mdm2-MdmX inh: 57*; Jurkat NFkB inh: 15; aSyn 5UTR inh: 1; Gli-Sufu block: 0; Mdm2 MdmX conf: -5

What do the screens show for `O=C(CSc1nnc(CCc2ccccc2)n1-c1ccc(Cl)cc1)c1ccccc1`?
CSC inhib: -3; 697 NFkB inh: -4; Mdm2-MdmX inh: -11; Jurkat NFkB inh: 7; aSyn 5UTR inh: -2; Gli-Sufu block: -1

Results for CCc1ccc(C2CC(=O)N3CN(c4ccccc4)CSC3=C2C#N)cc1 (centres undefined) ?
CSC inhib: 5; 697 NFkB inh: -15; Mdm2-MdmX inh: 11; Jurkat NFkB inh: 0; aSyn 5UTR inh: 12; Gli-Sufu block: -11

How did Nc1ccccc1C(=O)NNC1=C(C(=O)C(F)(F)F)CCC1 do in these assays?
CSC inhib: 19; 697 NFkB inh: -91; Mdm2-MdmX inh: 53*; Jurkat NFkB inh: 38; aSyn 5UTR inh: -278; Gli-Sufu block: 4; Mdm2 MdmX conf: 49*; FLuc counter: 148*

How did CC(=NN1CC(=O)NC1=O)c1ccc([N+](=O)[O-])o1 do in these assays?
Gli-Sufu block: 2

Results for CN1CCN(NC(=O)c2ccc(F)cc2)CC1 ?
CSC inhib: -15; 697 NFkB inh: -7; Mdm2-MdmX inh: 18; Jurkat NFkB inh: 3; aSyn 5UTR inh: 11; Gli-Sufu block: 24

How did COC(=O)c1cn(S(=O)(=O)c2ccccc2)c2ccccc12 do in these assays?
CSC inhib: 31; 697 NFkB inh: -4; Mdm2-MdmX inh: 18; Jurkat NFkB inh: -3; aSyn 5UTR inh: 57; Gli-Sufu block: -25

What do the screens show for `OCCC1CN(Cc2ccccc2-c2ccco2)CCN1Cc1ccccc1` (centres undefined)?
CSC inhib: 4; 697 NFkB inh: -10; Mdm2-MdmX inh: 1; Jurkat NFkB inh: 5; aSyn 5UTR inh: 5; Gli-Sufu block: -5

What do the screens show for `COc1ccc(/C=C2\SC(=S)NC2=O)cc1OS(=O)(=O)c1ccc(NC(C)=O)cc1`?
aSyn 5UTR inh: -11; Gli-Sufu block: 4

What do the screens show for `O=C(/C=C/c1cn(-c2ccccc2)nc1-c1cccnc1)c1ccco1`?
CSC inhib: 67; 697 NFkB inh: 12; Mdm2-MdmX inh: 52*; Jurkat NFkB inh: 13; aSyn 5UTR inh: -63; Gli-Sufu block: -2; Mdm2 MdmX conf: 34

Results for COc1ccc(-c2nn(-c3ccccc3)cc2/C=C2/SC(=S)N(CCC(=O)O)C2=O)cc1 ?
CSC inhib: 28; 697 NFkB inh: 16; Mdm2-MdmX inh: 25; Jurkat NFkB inh: -26; aSyn 5UTR inh: -39; Gli-Sufu block: 4

Results for O=C1CCCN1CC(=O)N1CCCC(Nc2cccc(F)c2)C1 (centres undefined) ?
CSC inhib: 2; 697 NFkB inh: 15; Mdm2-MdmX inh: 8; Jurkat NFkB inh: 3; aSyn 5UTR inh: 12; Gli-Sufu block: -4

Results for CC(C)c1cccc(C(C)C)c1OC(=O)[C@H]1OC(c2ccc(Br)cc2)=C[C@@H]1c1ccc(Br)cc1 ?
CSC inhib: 111*; 697 NFkB inh: 0; Mdm2-MdmX inh: 61*; Jurkat NFkB inh: 7; Gli-Sufu block: 4; Mdm2 MdmX conf: -3

Results for Cc1ccc(NS(=O)(=O)c2cccc(C(=O)O)c2)cc1S(=O)(=O)N1CCOCC1 ?
CSC inhib: -5; 697 NFkB inh: 15; Mdm2-MdmX inh: 9; Jurkat NFkB inh: 0; aSyn 5UTR inh: -51; Gli-Sufu block: -8

Results for CCOC(=O)c1ccc(NC(=O)COc2ccccc2CNCCc2ccccc2)cc1 ?
CSC inhib: -6; 697 NFkB inh: -7; Mdm2-MdmX inh: 63*; Jurkat NFkB inh: -17; aSyn 5UTR inh: -29; Gli-Sufu block: 34; Mdm2 MdmX conf: 16

What do the screens show for `COc1ccc(C(=O)Nc2nc(-c3cccs3)cs2)cc1`?
CSC inhib: 13; 697 NFkB inh: -91; Mdm2-MdmX inh: -65; Jurkat NFkB inh: -51; aSyn 5UTR inh: -91; Gli-Sufu block: -32

How did CCN1CCN(Cc2ccc(NC(=O)c3ccc(C)c(NC(=O)c4c[nH]c5cc(C(F)(F)F)ccc5c4=O)c3)cc2C(F)(F)F)CC1 do in these assays?
CSC inhib: 105*; 697 NFkB inh: 8; Mdm2-MdmX inh: 100*; Jurkat NFkB inh: -23; aSyn 5UTR inh: 113*; Gli-Sufu block: 6; Mdm2 MdmX conf: 100*; FLuc counter: 52*

What do the screens show for `C=C1CC[C@H](O)C/C1=C/C=C1\CCC[C@]2(C)[C@@H]([C@H](C)/C=C/[C@H](C)C(C)C)CC[C@@H]12`?
CSC inhib: 20; 697 NFkB inh: 15; Mdm2-MdmX inh: 24; Jurkat NFkB inh: -3; Gli-Sufu block: -4

Results for CCCOC(=O)c1ccc(Oc2coc3c(CN(CC)CC)c(O)ccc3c2=O)cc1 ?
CSC inhib: 7; 697 NFkB inh: -5; Mdm2-MdmX inh: 1; Jurkat NFkB inh: -8; aSyn 5UTR inh: 12; Gli-Sufu block: -2

What do the screens show for `COc1ccc(C(=O)NN(C)c2nc(-c3ccccc3)nnc2C(F)(F)F)cc1`?
CSC inhib: -1; 697 NFkB inh: -6; Mdm2-MdmX inh: 10; Jurkat NFkB inh: 4; aSyn 5UTR inh: -9; Gli-Sufu block: -17

What do the screens show for `Cc1oc2cc(O)cc(C)c2c(=O)c1-c1cnn(-c2ccccc2)c1`?
CSC inhib: 28; 697 NFkB inh: 16; Mdm2-MdmX inh: 58*; Jurkat NFkB inh: 17; aSyn 5UTR inh: -23; Gli-Sufu block: 4; Mdm2 MdmX conf: 24

What do the screens show for `COc1ccc(-c2c(C#N)c(N)nc(Sc3ccc(Cl)cc3)c2C#N)cc1`?
CSC inhib: 17; 697 NFkB inh: -18; Mdm2-MdmX inh: 33; Jurkat NFkB inh: 15; aSyn 5UTR inh: inconclusive; Gli-Sufu block: 11

Results for O=C1c2cccc3c([N+](=O)[O-])ccc(c23)C(=O)N1c1ccccn1 ?
CSC inhib: 105*; 697 NFkB inh: -106; Mdm2-MdmX inh: 96*; Jurkat NFkB inh: 34; aSyn 5UTR inh: -38; Gli-Sufu block: 7; Mdm2 MdmX conf: 63*; FLuc counter: 15

What do the screens show for `CCOc1cc(Br)c(Br)c(C=Nc2ccc(NC(C)=O)cc2)c1O`?
CSC inhib: -1; 697 NFkB inh: 11; Mdm2-MdmX inh: 68*; Jurkat NFkB inh: 9; aSyn 5UTR inh: 6; Gli-Sufu block: -4; Mdm2 MdmX conf: 76*; FLuc counter: 33
